About 3,100 (0.84%) of roughly 370,000 compounds were called active. This is one part of a sample in which actives are shown more often than they occur. Values without a mark were called inactive. Cut-off read from the data, not from the text of the source: active = inhibition above about 9.5%; inactive = the rest.
target: 1-phosphatidylinositol 4,5-bisphosphate phosphodiesterase gamma-1 (Homo sapiens) (UniProt P19174); assay: blockers of human PLCG1 activity – biochemical, fluorescence, purified enzyme, primary screen (AID 720700); conditions: purified PLC-gamma1, fluorogenic substrate, at 12.2 µM, active compounds read high
Sequence (P19174 whole entry, looked up): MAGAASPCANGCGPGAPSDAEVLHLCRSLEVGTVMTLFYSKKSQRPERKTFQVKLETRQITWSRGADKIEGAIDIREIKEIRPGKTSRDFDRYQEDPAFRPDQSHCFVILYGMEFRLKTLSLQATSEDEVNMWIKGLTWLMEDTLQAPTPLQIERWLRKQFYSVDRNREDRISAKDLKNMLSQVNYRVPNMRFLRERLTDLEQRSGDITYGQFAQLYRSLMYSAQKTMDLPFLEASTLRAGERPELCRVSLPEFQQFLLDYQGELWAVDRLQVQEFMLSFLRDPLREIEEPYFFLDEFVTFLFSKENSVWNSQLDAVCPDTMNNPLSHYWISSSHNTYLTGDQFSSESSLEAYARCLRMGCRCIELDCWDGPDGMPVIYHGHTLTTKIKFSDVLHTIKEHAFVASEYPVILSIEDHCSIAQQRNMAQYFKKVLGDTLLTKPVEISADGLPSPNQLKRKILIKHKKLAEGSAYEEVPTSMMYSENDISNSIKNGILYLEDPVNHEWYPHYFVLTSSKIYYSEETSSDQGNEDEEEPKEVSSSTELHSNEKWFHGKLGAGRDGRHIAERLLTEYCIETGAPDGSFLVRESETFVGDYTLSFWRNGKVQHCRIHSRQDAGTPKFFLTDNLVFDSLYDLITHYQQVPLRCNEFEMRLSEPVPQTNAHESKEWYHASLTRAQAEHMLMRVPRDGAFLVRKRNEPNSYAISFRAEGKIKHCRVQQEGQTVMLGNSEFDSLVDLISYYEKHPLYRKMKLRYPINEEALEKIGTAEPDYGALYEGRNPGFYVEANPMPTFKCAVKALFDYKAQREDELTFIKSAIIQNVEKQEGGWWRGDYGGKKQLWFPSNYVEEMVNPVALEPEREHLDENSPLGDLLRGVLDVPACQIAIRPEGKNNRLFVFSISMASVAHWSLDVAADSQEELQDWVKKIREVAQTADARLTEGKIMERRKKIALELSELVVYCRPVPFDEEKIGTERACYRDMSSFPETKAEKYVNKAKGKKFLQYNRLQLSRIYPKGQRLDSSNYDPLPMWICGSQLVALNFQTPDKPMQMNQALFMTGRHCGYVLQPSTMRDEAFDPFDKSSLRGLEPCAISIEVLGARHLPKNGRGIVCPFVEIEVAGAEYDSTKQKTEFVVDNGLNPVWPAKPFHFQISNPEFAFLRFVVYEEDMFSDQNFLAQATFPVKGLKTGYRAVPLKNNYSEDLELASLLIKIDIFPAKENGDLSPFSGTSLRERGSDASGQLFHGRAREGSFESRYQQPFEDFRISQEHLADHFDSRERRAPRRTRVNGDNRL

SMILES | inhibition
COc1ccc(CN2C(=O)N3Cc4cc(OC)ccc4C3CS2(=O)=O)cc1 (stereo unspecified) | 0.38%
O=c1c2ccccc2c(-c2ccc(Br)cc2)nn1Cc1ccccc1 | -0.25%
Cc1sc2nc(SCC(=O)c3ccc(O)c(O)c3)n(Cc3ccco3)c(=O)c2c1C | 4.7%
CCOc1ccc(-n2c(SCC(=O)Nc3cc(C)c(NC(=O)c4ccccc4)cc3OC)nnc2-c2cccc(Cl)c2)cc1 | -13.8%
Nn1c(SCC(=O)Nc2cccc3ccccc23)nnc1-c1cc(-c2ccc(F)cc2)n[nH]1 | -1.09%
O=C(CSc1ccccc1)Nc1cccc(S(=O)(=O)N2CCOCC2)c1 | 11.5% (active)
C#CCNC(=O)C[C@H]1C[C@@]2(C(=O)OC)C(=C[C@H](C(C)C)O[C@@H]2C2CC2)N(Cc2ccco2)C1=O | 0.18%
CCc1cc(C(=O)c2ccc(OC)cc2)c(NC(=O)CN2CCN(C)CC2)s1 | -5.73%
Cc1cc(=O)[nH]c(SCC(=O)Nc2ccc(Cl)cc2C)n1 | 3.72%
CCOC(=O)[C@]12CCCC3=C1N(CCC3)C(=O)[C@@H](CC(=O)NCc1cccs1)C2 | -0.59%
CC(=O)Nc1ccc(OC[C@@H](O)CN2CCC(C(O)(c3ccccc3)c3ccccc3)CC2)cc1 | -0.12%
CCOC(=O)N1CCN(C(=O)C[C@@H]2C(=O)N(CCc3ccc(Cl)cc3)C3=CCCC[C@]32C(=O)OCC)CC1 | 2.91%
CCCCCCCCNS(=O)(=O)/C=C/c1cc(C)ccc1CNC(=O)OC(C)(C)C | -1.88%
COc1ccc(C(CNC(=O)c2cc(S(=O)(=O)Nc3cccc(C)c3)ccc2C)N2CCCC2)cc1 (stereo unspecified) | 11% (active)
CCCCC(=O)N[C@@H]1CC[C@@]23CCCN2C(=O)CCC[C@H]3[C@H]1C | 0.85%
O=C(OC12CCCN(C1)/C(=C/c1ccccc1)C2)c1ccco1 (stereo unspecified) | 6.33%
CN(C(=O)c1cccc(NC(=O)Cc2ccc(NC(=O)C3CCN(C(=O)C4CCCCC4)CC3)cc2)c1)C1CCC1 | 1.78%
CC(=O)c1c(C)[nH]c(C(=O)OCC(=O)Nc2cc(S(=O)(=O)N3CCCCC3)ccc2C)c1C | 11.4% (active)
O=S(=O)(c1ccccc1)N1CCC(c2nc3ccccc3o2)CC1 | -4.98%

SMILES | inhibition
CCOC(=O)[C@]12CCCC=C1N(Cc1ccc(OC)cc1)C(=O)[C@@H]2CC(=O)NCc1cccs1 | 0.39%
O=C(OCC#CCSc1nnc(-c2ccco2)o1)c1ccc(F)cc1 | -0.72%
CCc1ccccc1N(CC(=O)NCCSCc1ccco1)S(C)(=O)=O | -1.22%
O=C1NC2(CCCCC2)N=C1c1ccccc1 | 10.4% (active)
CCCCOCCCNC(=O)C[C@H]1C[C@@]2(C(=O)OC)C(=C[C@H](COCc3ccccc3)O[C@@H]2C)N(Cc2cccc3ccccc23)C1=O | 2.09%
COc1ccc(C(=O)OCC(=O)Nc2ccc3[nH]c(=O)[nH]c3c2)c(OC)c1OC | 4.24%
CCOC(=O)C1CCN(C(=O)C(C)(C)NC(=O)Nc2ccc(F)c(F)c2)CC1 | 6.44%
CC(C)C(C#CC1CC1)N(Cc1ccc2c(c1)OCO2)C(N)=NC(=O)/C=C/c1cccc(C(F)(F)F)c1 (stereo unspecified) | 0.02%
Clc1ccc(-n2c(COc3ccccc3)nnc2SCc2nc3ccccc3[nH]2)cc1 | -0.91%
CC1Oc2ccccc2N(Cc2cccnc2)C1=O (stereo unspecified) | 11% (active)
CCOc1cccc(-c2nnc3sc(COc4ccc(OC)cc4)nn23)c1 | 10.2% (active)
CCOc1ccccc1C1CC(c2cccc(NS(C)(=O)=O)c2)=NN1C(=O)c1ccccc1 (stereo unspecified) | 9.81% (active)
Cc1[nH]c(C)c(S(=O)(=O)N2CCN(c3cccc(C(F)(F)F)c3)CC2)c1C(=O)N1CCCC1 | 0.67%
COc1ccc(C(=O)CSc2nnc(-c3cnccn3)n2-c2ccc(C)cc2)cc1 | -2.8%
Nn1c(SCC(=O)N2c3ccccc3Sc3ccccc32)nnc1-c1n[nH]c2c1CCC2 | 1.2%
CCOC(=O)N1CCC(C(N)=O)CC1 | -1.53%
Cc1ccc(NS(=O)(=O)c2ccc(N/N=C/c3ccccc3OCC(=O)O)c([N+](=O)[O-])c2)c(C)c1 | 10.8% (active)
COC(=O)[C@]12C[C@H](CC(=O)NCc3ccccc3)C(=O)N(Cc3ccccc3)C1=C[C@H](COCc1ccccc1)O[C@@H]2C | 8.06%
CNC(=O)C[C@H]1C(=O)N(c2ccc(OC)cc2)C[C@@H]1Cc1ccccc1 | 1.07%

SMILES | inhibition
O=C(NCc1ccc(F)cc1F)[C@@H]1CCCN1C(=O)[C@@H]1CCCN1C(=O)c1cccc(Cl)c1 | 11% (active)
O=C(NCc1cccs1)C1CCCN(S(=O)(=O)c2ccc([N+](=O)[O-])cc2)C1 (stereo unspecified) | 3.77%
O=CN1CCN(C(=O)c2ccc3c(c2)OCO3)CC1 | 0.54%
CCOC(=O)[C@@]12CN(C(=O)OC(C)(C)C)CC=C1N(Cc1ccc(OC)cc1)C(=O)[C@H]2CC(=O)NCc1ccc(OC)c(OC)c1 | 2.04%
COCCNC(=O)c1ccc(Cn2c(SCC(=O)NCC3CCCO3)nc3ccc(Br)cc3c2=O)cc1 (stereo unspecified) | 0.38%
COc1ccc(-c2cc(-c3nnc(SCC(=O)Nc4cccc5ccccc45)n3N)[nH]n2)cc1 | -0.07%
COC(=O)[C@]12C[C@H](CC(=O)NCc3cccc4ccccc34)C(=O)N(CCc3ccc(OC)c(OC)c3)C1=C[C@H](C1CCCC1)O[C@@H]2C | 4.89%
COC(=O)c1ccc(C23CC4(C2)[C@H](CN(Cc2cccnc2)[C@@H]4c2ccccc2)C3c2ccc(Cl)nc2)cc1 (stereo partly specified) | 2.06%
CCOc1ccccc1NC(=O)CCN1CCN(S(=O)(=O)c2ccc(OC)cc2)CC1 | 10.4% (active)
CCC(C)[C@@H](C(=O)OC)N(CCc1cn(Cc2ccccc2)nn1)S(=O)(=O)c1ccccc1Br (stereo partly specified) | 2.53%
C=CCN(Cc1ccc2c(c1)OCO2)C(C#CC1CC1)C(C)(C)C (stereo unspecified) | -0.25%
CCCCNc1ccc(C(=O)Nc2cccc(C)n2)cc1[N+](=O)[O-] | 16.8% (active)
O=C(Nc1ccc(Br)cc1)C1CCC(=O)N1Cc1ccccc1Cl (stereo unspecified) | 9.91% (active)
COC(=O)C1=CN(c2ccc(F)c(F)c2)C=C(C(=O)OC)C1c1ccc([N+](=O)[O-])cc1 | 1.3%
CC(C)CNS(=O)(=O)CC1NCCc2ccccc21 (stereo unspecified) | 1.24%
O=C(Nc1ccc(Br)cc1)OCCN1C(=O)CCC12CCC(c1ccccc1)CC2 (stereo unspecified) | 4.23%
COC(=O)NNC1=CC(=O)CC(C)(C)C1 | -1.76%
Cc1ccc(-n2c(SCC(=O)Nc3ccc(S(=O)(=O)Nc4nccs4)cc3)nnc2-c2cccnc2)cc1 | 6.23%
